Laboratory results: PubChem BioAssay (Tox21)
Several values for one entry are separate records, joined by “and”; a condition that tells them apart may be missing. Equal entries are not always repeated. Inconclusive results are not listed. A call without a number means that no potency is given here. Activity calls are given as the source filed them. Unless noted, calls follow the shape of the dose curve; as a rule, active = well fitted curve in the direction sought with a large enough effect in the repeat runs; inconclusive = weak or mixed curves; inactive = no such curve, though single readings can be large; an effect the other way counts as inactive or inconclusive.

Assays:
[1] = qHTS assay to identify small molecule antagonists of the sonic hedgehog signaling (Shh) pathway (AID 1259369; calls by dose curve; also: nearly all actives have a fitted effect of over 45% in size; also: potency is read from the fitted curve at half-maximal effect)
How it was run: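 NIH/3T3-derived Gli1-Luc reporter cells plated 4 h, dosed with compound, then stimulated with conditioned medium for 24 h at 37 C. Firefly luciferase luminescence read after 30 min with detection reagent at room temperature.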

[2] = biological target: Estrogen receptor beta (Homo sapiens) (UniProt Q92731); experiment: qHTS assay to identify small molecule agonists of the estrogen receptor beta (ER-beta) signaling pathway (AID 1259377; active = well fitted activation curve with a large enough effect in the signal ratio in the repeat runs, not every such curve was filed as active; the % refers to the signal ratio)
How it was run: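 Ratiometric beta-lactamase FRET read-out came after 2 h substrate loading at room temperature. It followed 16 h compound treatment at 37C of GripTite HEK293T cells carrying a UAS-bla reporter, plated in 2% charcoal-stripped FBS medium.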

[3] = qHTS assay to identify small molecule agonists of the androgen receptor (AR) signaling pathway in the presence of an antagonist - cell viability counter screen (AID 1259379); also: nearly all actives have a fitted effect of over 25% in size; also: potency is read from the fitted curve at half-maximal effect
How it was run: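 MDA-kb2 cells (MMTV-luciferase, AR/GR), 3,000/well, 5 h attachment, then 3.0 µM nilutamide (final) and compounds at 15 concentrations. Viability by CellTiter-Fluor fluorescence after 16 h at 37 °C, 0% CO2, in the reporter wells.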

[4] = qHTS assay to identify small molecule antagonists of the estrogen receptor beta (ER-beta) signaling pathway - cell viability counter screen (AID 1259382); also: nearly all actives have a fitted effect of over 55% in size; also: potency is read from the fitted curve at half-maximal effect
How it was run: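 ER-beta-UAS-bla HEK293T cells in 2% charcoal-stripped FBS medium, treated with compound plus 1 nM 17-beta-estradiol for 16 h at 37C. Viability read by CellTiter-Glo luminescence after 30 min at room temperature in the same wells.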

[5] = biological target: Estrogen receptor (Homo sapiens) (UniProt P03372); experiment: qHTS assay to identify small molecule agonists of the estrogen receptor alpha (ER-alpha) signaling pathway in the presence of an antagonist (AID 1259383; calls by dose curve; also: top concentration of the series differs between compounds; nearly all actives have a fitted effect of over 15% in size)
How it was run: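 VM7Luc4E2 cells express endogenous full-length ER-alpha with an ERE-luciferase reporter and were hormone-deprived for 5 days. Compounds at 15 concentrations were added with 10.0nM ICI-182,780 for 22hr at 37C. Luminescence was read with ONE-Glo.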

[6] = qHTS assay to identify small molecule agonists or antagonists of the thyroid stimulating hormone receptor (TSHR) signaling pathway - wild type cell line counter screen (AID 1259384; calls by dose curve)
How it was run: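 Counter screen in untransfected Hek293: compounds (15-point titration, triplicate) plus phosphodiesterase inhibitor Ro20-1724 added after 18 h plating; 30 min RT. Intracellular cAMP via competitive d2/cryptate immunoassay, 1 h incubation.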

[7] = biological target: Thyrotropin receptor (Homo sapiens) (UniProt P16473); experiment: qHTS assay to identify small molecule antagonists of the thyroid stimulating hormone receptor (TSHR) signaling pathway (AID 1259385; calls by dose curve; also: nearly all actives have a fitted effect of over 20% in size)
How it was run: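 Antagonist mode: compound-treated TSHR-expressing HEK293 cells were stimulated with 1.5 ng/mL TSH (final) in presence of Ro20-1724 for 30 min at RT. HTRF cAMP detection after 1 h; each compound tested at 15 concentrations, triplicate.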

[8] = qHTS assay to identify small molecule agonists of the estrogen receptor alpha (ER-alpha) signaling pathway in the presence of an antagonist - cell viability counter screen (AID 1259386);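 also: cells exposed to compounds for 22 h at 37 °C before the viability read; nearly all actives have a fitted effect of over 30% in size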; also: potency is read from the fitted curve at half-maximal effect
How it was run: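 Cell viability in VM7Luc4E2 cells (endogenous full-length ER-alpha) measured by CellTiter-Fluor fluorescence in the same wells as the luciferase screen. Cells pre-cultured 5 days in charcoal-stripped serum, then treated 22 h with compounds at 15 concentrations plus 10.0nM ICI-182,780.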

[9] = biological target: Progesterone receptor (Homo sapiens) (UniProt P06401); experiment: qHTS assay to identify small molecule agonists of the progesterone receptor (PR) signaling pathway (AID 1346784; calls by dose curve; also: nearly all actives have a fitted effect of over 30% in size)
How it was run: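 Agonist qHTS: compounds pinned onto 3,000 PR-UAS-bla HEK 293T cells per well in charcoal-stripped serum medium, 16hr at 37C, then beta-lactamase activity measured by LiveBLAzer FRET fluorescence after 2 hours at room temperature.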

[10] = qHTS assay to identify small molecule antagonists of the progesterone receptor (PR) signaling pathway - cell viability counter screen (AID 1346798); also: nearly all actives have a fitted effect of over 50% in size; also: potency is read from the fitted curve at half-maximal effect
How it was run: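 Cytotoxicity read as CellTiter-Glo luminescence (30 min, room temperature) in the same wells as the beta-lactamase readout. HEK293T PR-UAS-bla cells in charcoal-stripped 2% FBS received compound and R5020, then 16 h at 37C, 5% CO2.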

[11] = qHTS assay to identify small molecule agonists of the progesterone receptor (PR) signaling pathway - cell viability counter screen (AID 1346799; calls by dose curve; also: nearly all actives have a fitted effect of over 45% in size; also: potency is read from the fitted curve at half-maximal effect)
How it was run: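 Cytotoxicity measured by CellTiter-Glo luminescence (30 min, RT) in the same wells as the PR beta-lactamase agonist read. Those HEK293T cells had 16 h compound treatment at 37 C in 2% charcoal-stripped FBS medium.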

[12] = qHTS assay to identify small molecule antagonists of the TGF-beta/Smad signaling pathway - cell viability counter screen (AID 1346824); also: nearly all actives have a fitted effect of over 50% in size; also: potency is read from the fitted curve at half-maximal effect
How it was run: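 Cytotoxicity counter-screen run in the same wells as the beta-lactamase Smad reporter read: CellTiter-Glo luminescence after 30 min at room temperature. HEK 293T SBE-bla cells had 5 hr compound exposure at 37 C with TGF-beta1 (0.25 ng/mL stock).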

[13] = qHTS assay to identify small molecule agonists of the TGF-beta/Smad signaling pathway - cell viability counter screen (AID 1346829); also: nearly all actives have a fitted effect of over 45% in size; also: potency is read from the fitted curve at half-maximal effect
How it was run: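 Same-well cytotoxicity: CellTiter-Glo added after the 2 hr room-temperature beta-lactamase substrate step, luminescence measured 30 min later; cells had 5 hr of compound at 37 C.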

[14] = qHTS assay to identify small molecule agonists of the TGF-beta/Smad signaling pathway (AID 1346859; active = well fitted activation curve with a large enough effect in the signal ratio in the repeat runs, not every such curve was filed as active; the % refers to the signal ratio; also: series mostly up to about 77 µM)
How it was run: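 Fluorescence (ex 405 nm; em 460 and 530 nm) was read 2 h after LiveBLAzer FRET substrate at RT. The preceding compound treatment of overnight-plated SBE-bla HEK293T cells lasted 5 h at 37 C.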

[15] = biological target: Progesterone receptor (Homo sapiens) (UniProt P06401); experiment: qHTS assay to identify small molecule antagonists of the progesterone receptor (PR) signaling pathway (AID 1346795; active = well fitted inhibition curve with a large enough effect in the signal ratio in the repeat runs, not every such curve was filed as active; the % refers to the signal ratio; also: potency is read from the fitted curve at half-maximal effect)
How it was run: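 Antagonist mode with agonist R5020 at 1 nM final and 16 hr incubation at 37C. Reporter was beta-lactamase driven by UAS in HEK293T (PR-UAS-bla), 2% charcoal-stripped serum; signal from LiveBLAzer FRET substrate, 2 hr at room temperature.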

[16] = qHTS assay to identify small molecule agonists of the estrogen receptor beta (ER-beta) signaling pathway - cell viability counter screen (AID 1259380); also: nearly all actives have a fitted effect of over 30% in size; also: potency is read from the fitted curve at half-maximal effect
How it was run: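 ER-beta-UAS-bla HEK293T cells in medium with 2% charcoal-stripped FBS, pre-incubated 6 hr, then treated 16 hr at 37C. Cytotoxicity read in the same wells by CellTiter-Glo luminescence after 30 min at room temperature.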

[17] = biological target: Thyrotropin-releasing hormone receptor (Homo sapiens) (UniProt P34981); experiment: qHTS assay to identify small molecule antagonists of the thyrotropin-releasing hormone receptor (TRHR) signaling pathway (AID 1346877; active = well fitted inhibition curve with a large enough effect in the repeat runs, not every such curve was filed as active; also: series mostly up to about 51 µM)
How it was run: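 TRHR-expressing HEK293 cells loaded with calcium dye for 2 h at 37 C; compounds pre-incubated 5 min at room temperature before TRH challenge at 1 nM final. Intracellular calcium fluorescence read kinetically for 3 min; 15 concentrations in triplicate.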

[18] = biological target: Thyrotropin-releasing hormone receptor (Homo sapiens) (UniProt P34981); experiment: qHTS assay to identify small molecule agonists of the thyrotropin-releasing hormone receptor (TRHR) signaling pathway (AID 1346891; calls by dose curve; also: potency is read from the fitted curve at half-maximal effect; as to activation: series mostly up to about 58 µM)
How it was run: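 Agonist-mode intracellular calcium readout: kinetic fluorescence over 3 min at 1 s intervals after compound addition to TRHR-HEK293 cells (18 h seeded, 2 h dye-loaded at 37 C). Fifteen concentrations, triplicates.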

[19] = biological target: Androgen receptor (Homo sapiens) (UniProt P10275); experiment: qHTS assay to identify small molecule agonists of the androgen receptor (AR) signaling pathway in the presence of an antagonist (AID 1259381; calls by dose curve; also: nearly all actives have a fitted effect of over 15% in size)
How it was run: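 MDA-kb2 cells carrying MMTV-luciferase (AR/GR responsive), 3,000 cells/well, co-treated with 3.0 uM nilutamide final. Compounds at 15 concentrations, 16 hr at 37C without CO2. Luciferase luminescence read after 30 min with ONE-Glo.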

Sequence of Estrogen receptor (Homo sapiens) (P03372 whole entry, looked up): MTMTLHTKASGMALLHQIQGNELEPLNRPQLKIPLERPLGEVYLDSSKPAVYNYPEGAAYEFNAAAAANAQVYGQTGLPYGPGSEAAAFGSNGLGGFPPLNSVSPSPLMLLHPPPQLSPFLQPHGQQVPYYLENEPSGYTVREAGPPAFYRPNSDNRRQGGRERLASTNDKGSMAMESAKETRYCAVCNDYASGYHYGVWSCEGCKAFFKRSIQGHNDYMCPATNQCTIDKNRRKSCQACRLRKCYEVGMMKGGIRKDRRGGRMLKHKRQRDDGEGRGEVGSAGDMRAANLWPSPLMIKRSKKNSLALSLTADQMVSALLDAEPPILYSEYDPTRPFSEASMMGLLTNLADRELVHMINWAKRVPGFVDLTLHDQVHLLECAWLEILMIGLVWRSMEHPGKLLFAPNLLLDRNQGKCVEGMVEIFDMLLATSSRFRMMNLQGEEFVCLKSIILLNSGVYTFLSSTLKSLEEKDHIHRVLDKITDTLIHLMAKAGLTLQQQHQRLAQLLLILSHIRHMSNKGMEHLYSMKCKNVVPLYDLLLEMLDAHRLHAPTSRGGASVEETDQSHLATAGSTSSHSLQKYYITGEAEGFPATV
Sequence of Estrogen receptor beta (Homo sapiens) (Q92731 whole entry, looked up): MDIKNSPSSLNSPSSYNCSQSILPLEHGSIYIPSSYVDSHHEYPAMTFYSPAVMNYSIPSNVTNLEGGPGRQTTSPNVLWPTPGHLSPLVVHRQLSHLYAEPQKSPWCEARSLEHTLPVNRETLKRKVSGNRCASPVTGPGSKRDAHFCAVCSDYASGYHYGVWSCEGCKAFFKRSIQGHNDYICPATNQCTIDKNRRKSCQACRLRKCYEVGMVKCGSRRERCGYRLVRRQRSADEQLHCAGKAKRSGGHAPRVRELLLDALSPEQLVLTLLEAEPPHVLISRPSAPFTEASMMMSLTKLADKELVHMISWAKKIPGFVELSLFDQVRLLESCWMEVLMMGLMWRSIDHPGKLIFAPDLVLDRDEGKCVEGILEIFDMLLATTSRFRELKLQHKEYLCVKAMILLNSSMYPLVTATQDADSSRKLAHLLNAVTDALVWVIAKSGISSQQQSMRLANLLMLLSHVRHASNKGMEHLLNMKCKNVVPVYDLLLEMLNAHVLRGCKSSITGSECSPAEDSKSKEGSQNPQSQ
Sequence of Progesterone receptor (Homo sapiens) (P06401 whole entry, looked up): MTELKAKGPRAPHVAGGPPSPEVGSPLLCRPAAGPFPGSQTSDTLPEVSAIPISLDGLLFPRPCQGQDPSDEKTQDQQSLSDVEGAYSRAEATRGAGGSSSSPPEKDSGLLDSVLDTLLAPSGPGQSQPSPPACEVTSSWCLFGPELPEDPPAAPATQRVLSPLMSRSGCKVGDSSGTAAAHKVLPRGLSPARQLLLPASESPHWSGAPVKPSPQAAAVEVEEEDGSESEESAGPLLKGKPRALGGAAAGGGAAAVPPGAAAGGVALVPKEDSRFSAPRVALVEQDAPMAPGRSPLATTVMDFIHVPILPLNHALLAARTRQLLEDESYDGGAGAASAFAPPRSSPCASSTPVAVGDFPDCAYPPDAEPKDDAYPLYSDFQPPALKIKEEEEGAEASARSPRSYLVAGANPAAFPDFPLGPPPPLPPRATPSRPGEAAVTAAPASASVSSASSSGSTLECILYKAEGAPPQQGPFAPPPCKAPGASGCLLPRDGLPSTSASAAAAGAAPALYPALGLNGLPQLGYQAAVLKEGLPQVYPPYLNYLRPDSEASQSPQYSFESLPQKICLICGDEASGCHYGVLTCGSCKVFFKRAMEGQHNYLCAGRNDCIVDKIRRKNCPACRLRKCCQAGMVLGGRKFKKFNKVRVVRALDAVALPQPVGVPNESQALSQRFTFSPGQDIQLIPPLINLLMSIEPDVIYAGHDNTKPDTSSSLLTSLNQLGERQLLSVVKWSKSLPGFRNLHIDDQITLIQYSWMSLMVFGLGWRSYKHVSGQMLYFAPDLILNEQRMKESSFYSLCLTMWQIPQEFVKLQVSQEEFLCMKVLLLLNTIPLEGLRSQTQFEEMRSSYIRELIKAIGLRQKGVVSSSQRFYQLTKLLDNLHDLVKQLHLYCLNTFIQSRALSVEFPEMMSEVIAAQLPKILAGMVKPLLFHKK
Sequence of Thyrotropin receptor (Homo sapiens) (P16473 whole entry, looked up): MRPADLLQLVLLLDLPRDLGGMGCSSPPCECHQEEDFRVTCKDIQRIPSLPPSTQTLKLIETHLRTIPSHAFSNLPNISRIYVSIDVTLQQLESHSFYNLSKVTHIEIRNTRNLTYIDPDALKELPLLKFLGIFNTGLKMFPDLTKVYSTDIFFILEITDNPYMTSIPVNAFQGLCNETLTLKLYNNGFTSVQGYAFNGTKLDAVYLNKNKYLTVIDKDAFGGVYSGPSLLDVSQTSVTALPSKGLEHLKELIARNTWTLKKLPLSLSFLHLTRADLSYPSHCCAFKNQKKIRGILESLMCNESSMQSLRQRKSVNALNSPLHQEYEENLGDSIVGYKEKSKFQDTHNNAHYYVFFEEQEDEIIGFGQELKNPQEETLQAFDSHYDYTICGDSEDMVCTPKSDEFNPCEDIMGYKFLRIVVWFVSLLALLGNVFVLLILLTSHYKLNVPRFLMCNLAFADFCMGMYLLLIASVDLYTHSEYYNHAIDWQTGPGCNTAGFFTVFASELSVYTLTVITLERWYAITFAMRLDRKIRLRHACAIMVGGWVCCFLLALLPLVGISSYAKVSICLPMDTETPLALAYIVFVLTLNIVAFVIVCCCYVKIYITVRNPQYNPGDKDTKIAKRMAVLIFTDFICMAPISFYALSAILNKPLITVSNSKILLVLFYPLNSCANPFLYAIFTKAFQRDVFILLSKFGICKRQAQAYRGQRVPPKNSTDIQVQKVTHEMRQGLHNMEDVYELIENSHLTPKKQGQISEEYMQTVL
Sequence of Thyrotropin-releasing hormone receptor (Homo sapiens) (P34981 whole entry, looked up): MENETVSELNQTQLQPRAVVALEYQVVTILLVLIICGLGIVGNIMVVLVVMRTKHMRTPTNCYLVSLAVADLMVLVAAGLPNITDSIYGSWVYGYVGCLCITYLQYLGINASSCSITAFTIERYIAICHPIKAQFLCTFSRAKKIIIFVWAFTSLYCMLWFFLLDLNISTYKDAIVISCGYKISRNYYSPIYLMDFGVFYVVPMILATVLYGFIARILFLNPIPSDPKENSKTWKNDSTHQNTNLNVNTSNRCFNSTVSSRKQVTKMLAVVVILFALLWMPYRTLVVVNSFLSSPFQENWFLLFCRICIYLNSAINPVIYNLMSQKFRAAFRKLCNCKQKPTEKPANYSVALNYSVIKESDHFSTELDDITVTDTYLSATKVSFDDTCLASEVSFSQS
Sequence of Androgen receptor (Homo sapiens) (P10275 whole entry, looked up): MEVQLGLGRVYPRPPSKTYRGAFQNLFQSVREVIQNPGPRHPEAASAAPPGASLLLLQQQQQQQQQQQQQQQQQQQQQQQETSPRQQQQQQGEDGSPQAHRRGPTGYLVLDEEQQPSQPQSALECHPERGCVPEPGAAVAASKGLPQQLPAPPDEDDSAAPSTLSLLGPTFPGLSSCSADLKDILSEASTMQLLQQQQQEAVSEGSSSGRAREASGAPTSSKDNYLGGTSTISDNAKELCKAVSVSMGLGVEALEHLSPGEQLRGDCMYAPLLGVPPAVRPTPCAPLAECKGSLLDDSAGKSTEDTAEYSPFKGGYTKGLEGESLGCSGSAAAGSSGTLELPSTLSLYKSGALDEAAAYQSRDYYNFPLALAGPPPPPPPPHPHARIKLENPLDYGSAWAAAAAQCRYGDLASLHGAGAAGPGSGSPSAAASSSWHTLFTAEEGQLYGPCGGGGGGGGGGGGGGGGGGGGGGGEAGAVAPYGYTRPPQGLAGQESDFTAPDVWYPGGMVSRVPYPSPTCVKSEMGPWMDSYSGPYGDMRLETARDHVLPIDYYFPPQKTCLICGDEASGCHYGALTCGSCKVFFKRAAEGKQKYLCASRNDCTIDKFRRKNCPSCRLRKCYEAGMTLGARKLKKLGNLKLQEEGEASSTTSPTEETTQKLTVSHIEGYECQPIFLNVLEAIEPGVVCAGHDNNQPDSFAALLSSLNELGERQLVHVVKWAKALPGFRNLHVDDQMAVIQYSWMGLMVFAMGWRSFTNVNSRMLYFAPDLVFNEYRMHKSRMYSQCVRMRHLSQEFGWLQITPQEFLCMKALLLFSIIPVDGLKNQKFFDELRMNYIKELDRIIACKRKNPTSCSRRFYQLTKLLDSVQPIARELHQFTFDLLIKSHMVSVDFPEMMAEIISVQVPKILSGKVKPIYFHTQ

Compound | Potency [1] | Potency [2] | Potency [3] | Potency [4] | Potency [5] | outcome [6] | Potency [7] | Potency [8] | Potency [9] | Potency [10] | Potency [11] | Potency [12] | Potency [13] | Potency [14] | Potency [15] | Potency [16] | Potency [17] | Potency [18] | Potency [19]
CC(C)(C)CC(C)(C)c1ccc(OCCOCC[N+](C)(C)Cc2ccccc2)cc1 | 4.22 µM (active) | inactive | 27.3 µM (active) and 21.1 µM (active) | 27.3 µM (active) and 15 µM (active) | inactive | inactive | inactive | 61.1 µM (active) | inactive | 54.4 µM (active) | 48.5 µM (active) | 48.9 µM (active) | 43.6 µM (active) | inactive |  |  |  |  | 
Fc1ccc(C(c2ccc(F)cc2)N2CCN(C/C=C/c3ccccc3)CC2)cc1 | inactive | inactive |  |  | inactive | inactive | inactive | inactive |  |  |  |  |  | inactive | 23.7 µM (active) |  |  |  | 
C1CCCC1 | inactive | inactive | inactive | inactive |  | inactive | inactive | inactive |  | inactive | inactive | inactive | inactive | inactive | inactive | inactive | inactive | inactive | 
Cc1ccc2oc(CN(Cc3ccccc3)C(=O)Nc3c(F)cc(F)cc3F)c(-c3ccc(Cl)cc3)c2c1 | inactive | inactive | inactive | inactive | inactive | inactive | inactive | inactive |  |  |  | inactive | inactive | inactive |  |  | inactive | inactive | 
Nc1ccc2cc(S(=O)(=O)O)cc(O)c2c1N=Nc1ccccc1C(F)(F)F | inactive | inactive | 30.6 µM (active) | inactive |  |  |  | 48.6 µM (active) | inactive | inactive | inactive |  | inactive | inactive | inactive | inactive |  | inactive | 
NNc1nc(-c2ccccc2)cs1 | inactive | inactive |  |  | inactive | inactive |  | 56 µM (active) | inactive |  |  |  | inactive |  | 19.9 µM (active) | 25 µM (active) | inactive | inactive | 
CCC(Cl)C(Cl)C(Cl)CC(Cl)C(Cl)C(C)Cl (stereo unspecified) | inactive | inactive | inactive | inactive |  | inactive | inactive | inactive | inactive | inactive |  |  | inactive | inactive | 17.2 µM (active) |  | inactive | inactive | 
CC(C)(C)c1ccc(C(=O)O)cc1 | inactive | inactive | inactive | inactive |  | inactive | inactive | inactive |  | inactive | inactive | inactive | inactive | inactive |  | inactive |  |  | 
CCCCCCCCS(=O)C(C)Cc1ccc2c(c1)OCO2 (stereo unspecified) | 31.2 µM (active) | inactive | inactive | inactive | inactive | inactive |  | inactive | inactive |  |  | inactive | inactive | inactive | 44.1 µM (active) |  |  | inactive | inactive
CNC(=O)c1ccccc1 | inactive | inactive | inactive | inactive | inactive | inactive | inactive | inactive | inactive | inactive | inactive | inactive | inactive | inactive | inactive |  | inactive | inactive | 
O=C(N/N=C/c1ccccc1O)c1ccncc1 | 0.473 µM (active) | inactive | inactive | inactive | inactive | inactive | inactive |  |  |  |  | inactive | inactive | inactive | 10.6 µM (active) |  |  | inactive | 
O=C(Oc1cccc2cccnc12)c1ccccc1 | inactive | inactive | inactive |  | inactive | inactive | inactive | inactive |  | 4.22 µM (active) | 4.73 µM (active) | inactive | inactive |  |  | 10.6 µM (active) |  | inactive | 
O=C(NOCC1CC1)c1ccc(F)c(F)c1Nc1ccc(I)cc1Cl | 13.3 µM (active) | inactive | 29.8 µM (active) | inactive | inactive |  |  |  |  |  |  | inactive | inactive | inactive |  |  |  | inactive | inactive
O=C1CCCCCN1SSN1CCCCCC1=O | 9.69 µM (active) | inactive | inactive | inactive | inactive |  | inactive | inactive | inactive | inactive |  |  |  | inactive | inactive |  | inactive | inactive | 
CNCc1cc(F)ccc1Oc1ccc(Cl)c(Cl)c1 | 12.2 µM (active) | inactive | 54.5 µM (active) |  | inactive | inactive | inactive |  |  | inactive | inactive | inactive | inactive | inactive | 61.1 µM (active) | 27.3 µM (active) |  | 34.7 µM (active) | 
Cc1cccc(CN2CCN(C(c3ccccc3)c3ccc(Cl)cc3)CC2)c1 (stereo unspecified) | inactive | inactive | inactive | inactive | inactive | inactive |  | inactive |  | inactive |  | inactive | inactive | inactive |  | inactive |  | inactive | 
O=C1Cc2cc(CCN3CCN(c4nsc5ccccc45)CC3)c(Cl)cc2N1 | 29.8 µM (active) | inactive |  |  | inactive | inactive | inactive |  |  | inactive |  | inactive | inactive | inactive | inactive | 23.7 µM (active) | inactive | inactive | 
CCCC1O[C@@H]2C[C@H]3[C@@H]4CCC5=CC(=O)C=C[C@]5(C)[C@H]4[C@@H](O)C[C@]3(C)[C@]2(C(=O)CO)O1 (stereo partly specified) | 7.7 µM (active) | inactive | inactive | inactive |  |  |  | inactive |  | inactive | inactive | inactive | inactive |  |  |  |  | inactive | 
